Experiments:
Test in all cases: log2 ratio of Biotin-Ahx-Ub-VS probe labelling (fragment/DMSO); higher = less target engagement (more negative = stronger competition), active = hit call of the paper (q ≤ 0.05, log2 ratio ≤ -1)
Conditions in all cases: compound concentration: 200 uM; treatment time: 3 h
[1] = target: USP34 (UniProt Q70CQ2)
Method in brief: (§1)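 Fragment (200 µM) or vehicle was incubated for 3 h with triplicate HEK293T lysate samples of 495 µg, which were then treated with Biotin-Ahx-Ub-VS at 0.5 µM final for 1 h. Labelled DUBs were enriched on NeutrAvidin, digested with LysC and trypsin, and analysed by diaPASEF LC-MS/MS. Values are average log2 fragment/vehicle ratios from an unpaired t-test on global-median-normalised Spectronaut label-free quantities, using proteins with ≥2 unique peptides.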

[2] = target: T1, USP36 (UniProt Q9P275)
T1 sequence (whole entry): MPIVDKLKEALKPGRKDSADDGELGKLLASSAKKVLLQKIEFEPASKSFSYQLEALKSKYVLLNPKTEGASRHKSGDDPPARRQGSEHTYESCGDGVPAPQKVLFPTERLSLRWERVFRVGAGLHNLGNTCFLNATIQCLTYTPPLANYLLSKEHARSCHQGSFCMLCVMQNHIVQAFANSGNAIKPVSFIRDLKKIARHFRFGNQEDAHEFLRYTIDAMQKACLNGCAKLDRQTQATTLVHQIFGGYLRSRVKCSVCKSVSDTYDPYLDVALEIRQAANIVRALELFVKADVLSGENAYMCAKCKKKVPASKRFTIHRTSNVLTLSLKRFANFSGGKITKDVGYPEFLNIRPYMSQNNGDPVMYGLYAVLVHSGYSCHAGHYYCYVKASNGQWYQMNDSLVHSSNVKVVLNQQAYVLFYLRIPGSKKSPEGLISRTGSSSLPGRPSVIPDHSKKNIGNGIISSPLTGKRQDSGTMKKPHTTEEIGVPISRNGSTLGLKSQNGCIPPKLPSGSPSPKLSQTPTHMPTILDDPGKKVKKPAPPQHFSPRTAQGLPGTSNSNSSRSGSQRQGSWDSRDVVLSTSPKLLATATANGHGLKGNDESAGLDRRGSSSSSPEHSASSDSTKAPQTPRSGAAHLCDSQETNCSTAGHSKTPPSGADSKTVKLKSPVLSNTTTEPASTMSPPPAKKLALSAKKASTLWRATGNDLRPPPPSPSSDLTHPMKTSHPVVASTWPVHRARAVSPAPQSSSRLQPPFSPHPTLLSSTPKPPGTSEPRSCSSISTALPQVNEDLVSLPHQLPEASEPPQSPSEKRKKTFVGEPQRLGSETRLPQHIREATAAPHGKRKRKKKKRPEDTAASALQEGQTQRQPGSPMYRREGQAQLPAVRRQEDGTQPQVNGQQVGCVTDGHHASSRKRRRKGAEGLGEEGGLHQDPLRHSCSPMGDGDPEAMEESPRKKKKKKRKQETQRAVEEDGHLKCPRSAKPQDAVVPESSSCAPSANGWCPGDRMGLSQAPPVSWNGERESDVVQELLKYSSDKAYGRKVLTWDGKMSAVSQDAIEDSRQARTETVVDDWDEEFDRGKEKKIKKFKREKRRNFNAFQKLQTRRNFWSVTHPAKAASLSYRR
Method in brief: as §1

[3] = target: T2, USP38 (UniProt Q8NB14)
T2 sequence (whole entry): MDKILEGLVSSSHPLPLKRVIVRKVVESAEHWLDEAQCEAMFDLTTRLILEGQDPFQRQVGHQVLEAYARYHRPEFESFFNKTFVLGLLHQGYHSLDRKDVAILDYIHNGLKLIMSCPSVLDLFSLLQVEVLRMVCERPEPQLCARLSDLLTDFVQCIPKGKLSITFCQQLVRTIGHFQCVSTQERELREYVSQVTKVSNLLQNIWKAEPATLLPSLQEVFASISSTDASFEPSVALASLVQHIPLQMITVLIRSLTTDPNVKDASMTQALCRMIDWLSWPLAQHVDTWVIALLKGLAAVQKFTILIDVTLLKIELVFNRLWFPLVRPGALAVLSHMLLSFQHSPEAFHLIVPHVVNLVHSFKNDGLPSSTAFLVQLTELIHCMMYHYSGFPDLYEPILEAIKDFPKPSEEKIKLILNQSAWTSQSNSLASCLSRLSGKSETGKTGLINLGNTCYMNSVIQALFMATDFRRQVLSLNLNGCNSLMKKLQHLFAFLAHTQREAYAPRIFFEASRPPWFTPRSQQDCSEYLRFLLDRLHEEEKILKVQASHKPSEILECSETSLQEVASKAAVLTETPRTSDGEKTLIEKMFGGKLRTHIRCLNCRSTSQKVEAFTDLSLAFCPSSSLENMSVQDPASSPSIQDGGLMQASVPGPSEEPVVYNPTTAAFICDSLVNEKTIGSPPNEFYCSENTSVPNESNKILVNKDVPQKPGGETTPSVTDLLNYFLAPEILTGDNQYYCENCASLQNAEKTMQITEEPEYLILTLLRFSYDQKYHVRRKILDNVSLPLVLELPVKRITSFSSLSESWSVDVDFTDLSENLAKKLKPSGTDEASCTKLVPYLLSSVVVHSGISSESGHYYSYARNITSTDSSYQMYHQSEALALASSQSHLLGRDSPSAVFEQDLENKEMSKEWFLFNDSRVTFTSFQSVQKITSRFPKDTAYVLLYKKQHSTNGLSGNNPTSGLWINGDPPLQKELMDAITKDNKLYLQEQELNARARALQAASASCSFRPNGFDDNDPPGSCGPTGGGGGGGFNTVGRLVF
Method in brief: as §1

[4] = target: T3, USP39 (UniProt Q53GS9)
T3 sequence (whole entry): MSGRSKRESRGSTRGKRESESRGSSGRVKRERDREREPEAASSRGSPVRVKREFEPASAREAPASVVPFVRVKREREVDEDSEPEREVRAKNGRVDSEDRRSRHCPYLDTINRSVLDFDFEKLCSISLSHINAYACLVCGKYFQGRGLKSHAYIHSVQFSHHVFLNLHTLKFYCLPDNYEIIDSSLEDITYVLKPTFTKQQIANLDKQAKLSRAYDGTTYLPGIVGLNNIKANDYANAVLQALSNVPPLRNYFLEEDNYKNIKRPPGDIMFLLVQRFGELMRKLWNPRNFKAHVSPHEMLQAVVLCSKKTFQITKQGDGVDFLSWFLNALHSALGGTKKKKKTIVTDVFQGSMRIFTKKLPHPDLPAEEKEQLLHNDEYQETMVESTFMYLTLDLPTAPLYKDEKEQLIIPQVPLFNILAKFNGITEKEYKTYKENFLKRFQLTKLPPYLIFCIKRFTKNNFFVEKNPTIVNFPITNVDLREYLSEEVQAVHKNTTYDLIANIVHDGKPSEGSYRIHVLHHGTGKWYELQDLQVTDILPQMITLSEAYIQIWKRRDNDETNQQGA
Method in brief: as §1

[5] = target: T4, USP4 (UniProt Q13107)
T4 sequence (whole entry): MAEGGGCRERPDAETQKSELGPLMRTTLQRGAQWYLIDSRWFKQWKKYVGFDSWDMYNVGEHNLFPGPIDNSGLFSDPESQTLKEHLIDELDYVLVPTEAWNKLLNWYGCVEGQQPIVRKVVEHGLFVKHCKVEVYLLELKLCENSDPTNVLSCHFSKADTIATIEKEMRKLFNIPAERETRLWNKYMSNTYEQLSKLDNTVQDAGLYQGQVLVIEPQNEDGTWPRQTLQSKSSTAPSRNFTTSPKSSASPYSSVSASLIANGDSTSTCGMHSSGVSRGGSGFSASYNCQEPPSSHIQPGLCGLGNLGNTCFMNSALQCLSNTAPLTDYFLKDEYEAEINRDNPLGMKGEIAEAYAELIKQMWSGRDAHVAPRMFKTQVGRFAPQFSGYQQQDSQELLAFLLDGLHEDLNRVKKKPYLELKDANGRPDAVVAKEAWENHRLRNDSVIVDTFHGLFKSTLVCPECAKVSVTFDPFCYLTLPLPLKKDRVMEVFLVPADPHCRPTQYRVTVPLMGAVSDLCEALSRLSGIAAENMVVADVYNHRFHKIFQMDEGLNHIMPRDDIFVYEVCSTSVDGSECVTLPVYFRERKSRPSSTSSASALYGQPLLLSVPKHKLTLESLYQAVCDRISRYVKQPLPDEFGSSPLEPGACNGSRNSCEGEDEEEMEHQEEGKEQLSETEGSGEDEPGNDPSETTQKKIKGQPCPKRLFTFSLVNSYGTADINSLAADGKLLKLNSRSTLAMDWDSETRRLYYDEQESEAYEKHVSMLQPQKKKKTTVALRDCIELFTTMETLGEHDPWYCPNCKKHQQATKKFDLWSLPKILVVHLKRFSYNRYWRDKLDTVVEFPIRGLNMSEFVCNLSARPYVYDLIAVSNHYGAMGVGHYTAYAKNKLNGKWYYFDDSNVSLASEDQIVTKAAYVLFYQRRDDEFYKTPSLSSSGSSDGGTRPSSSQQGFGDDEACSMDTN
Method in brief: as §1

Measured: log2 ratio of Biotin-Ahx-Ub-VS probe labelling

Sequence of USP34 (Q70CQ2 whole entry, the tested form may be a part): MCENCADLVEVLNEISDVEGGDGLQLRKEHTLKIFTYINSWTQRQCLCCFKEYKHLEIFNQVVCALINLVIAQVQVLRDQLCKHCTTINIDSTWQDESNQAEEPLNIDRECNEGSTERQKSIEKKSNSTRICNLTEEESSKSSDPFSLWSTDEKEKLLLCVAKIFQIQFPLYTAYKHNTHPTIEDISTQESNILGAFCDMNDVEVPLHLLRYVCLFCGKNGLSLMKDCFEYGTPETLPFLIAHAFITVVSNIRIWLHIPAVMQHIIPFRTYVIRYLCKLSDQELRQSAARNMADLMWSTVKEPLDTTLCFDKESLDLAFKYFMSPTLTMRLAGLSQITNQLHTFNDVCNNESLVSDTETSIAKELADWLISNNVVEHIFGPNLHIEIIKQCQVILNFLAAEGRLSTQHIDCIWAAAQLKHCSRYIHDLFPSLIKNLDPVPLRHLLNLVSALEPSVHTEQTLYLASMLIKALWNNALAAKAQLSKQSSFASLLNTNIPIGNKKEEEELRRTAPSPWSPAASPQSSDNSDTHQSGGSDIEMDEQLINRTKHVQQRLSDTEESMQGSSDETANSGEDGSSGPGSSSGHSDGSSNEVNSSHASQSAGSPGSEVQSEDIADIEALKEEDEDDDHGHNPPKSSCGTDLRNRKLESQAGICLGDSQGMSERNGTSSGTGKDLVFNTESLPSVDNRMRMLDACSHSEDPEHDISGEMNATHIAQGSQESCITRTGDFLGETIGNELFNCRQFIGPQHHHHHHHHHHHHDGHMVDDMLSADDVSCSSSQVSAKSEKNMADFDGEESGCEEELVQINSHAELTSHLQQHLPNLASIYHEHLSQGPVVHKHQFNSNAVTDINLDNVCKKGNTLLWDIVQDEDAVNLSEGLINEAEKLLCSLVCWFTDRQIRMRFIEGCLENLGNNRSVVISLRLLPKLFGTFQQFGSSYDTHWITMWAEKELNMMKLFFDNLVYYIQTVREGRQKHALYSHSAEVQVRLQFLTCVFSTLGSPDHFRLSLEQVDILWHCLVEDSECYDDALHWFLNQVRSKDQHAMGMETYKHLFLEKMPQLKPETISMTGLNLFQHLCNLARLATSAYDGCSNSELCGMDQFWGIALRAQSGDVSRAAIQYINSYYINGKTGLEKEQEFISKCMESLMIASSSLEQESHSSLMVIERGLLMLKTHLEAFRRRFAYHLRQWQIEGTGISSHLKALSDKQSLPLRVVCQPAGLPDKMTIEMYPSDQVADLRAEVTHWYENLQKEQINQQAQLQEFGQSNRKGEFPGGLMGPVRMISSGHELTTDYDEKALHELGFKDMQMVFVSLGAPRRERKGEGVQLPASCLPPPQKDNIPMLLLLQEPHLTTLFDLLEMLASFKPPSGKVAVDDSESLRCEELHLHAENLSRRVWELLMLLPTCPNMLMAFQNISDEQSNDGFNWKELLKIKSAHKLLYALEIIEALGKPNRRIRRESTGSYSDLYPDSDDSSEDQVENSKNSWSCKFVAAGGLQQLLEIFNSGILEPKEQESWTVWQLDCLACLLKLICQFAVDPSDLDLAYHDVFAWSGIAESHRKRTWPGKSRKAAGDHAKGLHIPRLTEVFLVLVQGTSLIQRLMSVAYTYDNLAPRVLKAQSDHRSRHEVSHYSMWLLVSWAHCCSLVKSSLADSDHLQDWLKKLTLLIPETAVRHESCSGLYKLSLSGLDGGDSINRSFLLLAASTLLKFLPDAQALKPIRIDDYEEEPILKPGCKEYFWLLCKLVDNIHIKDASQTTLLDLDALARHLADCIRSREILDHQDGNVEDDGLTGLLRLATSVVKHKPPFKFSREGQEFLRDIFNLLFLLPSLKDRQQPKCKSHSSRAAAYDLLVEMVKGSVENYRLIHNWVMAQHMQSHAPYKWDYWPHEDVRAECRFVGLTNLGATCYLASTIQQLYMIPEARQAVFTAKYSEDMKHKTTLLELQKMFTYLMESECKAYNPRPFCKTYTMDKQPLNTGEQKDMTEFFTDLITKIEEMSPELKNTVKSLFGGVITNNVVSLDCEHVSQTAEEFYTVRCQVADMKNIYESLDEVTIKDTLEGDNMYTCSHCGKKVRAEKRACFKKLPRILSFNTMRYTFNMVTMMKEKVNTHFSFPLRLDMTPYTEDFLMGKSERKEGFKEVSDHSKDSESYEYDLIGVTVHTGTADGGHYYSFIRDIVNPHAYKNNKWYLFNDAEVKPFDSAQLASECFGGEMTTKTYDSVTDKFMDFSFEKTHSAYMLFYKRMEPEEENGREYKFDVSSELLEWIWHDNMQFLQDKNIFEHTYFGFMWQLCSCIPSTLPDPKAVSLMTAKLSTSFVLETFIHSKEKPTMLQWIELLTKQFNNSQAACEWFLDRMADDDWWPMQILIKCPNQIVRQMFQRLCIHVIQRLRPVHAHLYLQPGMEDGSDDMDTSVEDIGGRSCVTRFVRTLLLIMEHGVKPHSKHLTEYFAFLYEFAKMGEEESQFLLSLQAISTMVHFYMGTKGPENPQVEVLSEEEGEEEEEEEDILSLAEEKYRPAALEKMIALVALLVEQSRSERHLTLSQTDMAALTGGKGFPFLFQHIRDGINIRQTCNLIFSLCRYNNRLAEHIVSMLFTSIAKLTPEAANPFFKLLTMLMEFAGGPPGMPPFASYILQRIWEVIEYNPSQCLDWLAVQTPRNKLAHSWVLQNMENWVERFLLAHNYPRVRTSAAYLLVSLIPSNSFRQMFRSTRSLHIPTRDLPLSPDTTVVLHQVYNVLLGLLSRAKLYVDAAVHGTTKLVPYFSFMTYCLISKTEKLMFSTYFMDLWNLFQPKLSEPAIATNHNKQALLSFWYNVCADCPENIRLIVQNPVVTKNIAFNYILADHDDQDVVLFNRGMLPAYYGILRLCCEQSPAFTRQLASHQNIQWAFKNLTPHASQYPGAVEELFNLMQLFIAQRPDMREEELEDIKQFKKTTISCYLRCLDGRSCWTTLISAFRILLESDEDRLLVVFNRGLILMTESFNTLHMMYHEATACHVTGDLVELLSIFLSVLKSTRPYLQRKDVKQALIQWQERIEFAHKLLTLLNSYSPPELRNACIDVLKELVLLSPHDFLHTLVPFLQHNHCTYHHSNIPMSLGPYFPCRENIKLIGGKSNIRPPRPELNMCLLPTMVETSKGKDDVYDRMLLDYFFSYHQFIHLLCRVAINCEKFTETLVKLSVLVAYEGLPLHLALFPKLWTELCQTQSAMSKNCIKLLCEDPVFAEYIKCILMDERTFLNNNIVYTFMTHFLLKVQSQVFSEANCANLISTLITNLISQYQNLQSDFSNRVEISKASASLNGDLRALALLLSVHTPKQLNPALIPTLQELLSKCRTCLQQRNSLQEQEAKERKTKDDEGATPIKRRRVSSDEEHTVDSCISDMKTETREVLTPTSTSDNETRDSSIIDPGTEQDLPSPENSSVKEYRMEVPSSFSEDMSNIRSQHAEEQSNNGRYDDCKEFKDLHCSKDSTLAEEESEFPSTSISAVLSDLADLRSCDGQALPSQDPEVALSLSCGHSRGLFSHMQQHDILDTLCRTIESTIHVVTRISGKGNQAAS

CC(NC(=O)CCl)c1cnn(C2CC2)c1 (stereo not given)
inactive: [1] -0.133 | [2] -0.123 | [3] -0.144 | [4] -0.0478 | [5] -0.409

Source: the supplement of paper PMC11732987, “Enantioselective OTUD7B fragment discovery through chemoproteomics screening and high-throughput optimisation” (Communications Chemistry, 2025)
